Hits are enriched below; roughly 1.8% of the tested compounds scored in any of these assays.
TSHR antagonist: human thyrotropin receptor antagonism | P16473 | TSHR-expressing cells, TSH-stimulated cAMP HTRF, 2 h; active compounds read low | 330,000 tested, 0.2% active | activity change, negative = inhibition, % at 11.5 µM;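 active = activity change below a set negative limit, meaning inhibition stronger than a set level, cut at about -70% in these data; inconclusive = activity change between two set negative limits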
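TSHR-expressing cells, 200/well, pre-treated with compound, then stimulated with EC80 TSH (4nM final) for 2 hours at 37 deg C. cAMP measured by competitive HTRF: anti-cAMP cryptate antibody in lysis buffer plus cAMP-d2, read after 30 minutes at room temperature.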
GLP1R inv ag: GLP-1 receptor (human) inverse agonism; Potency, µM (doses to about 38.3 µM), hits mostly inhibitors; HEK293 GLP-1R CRE-luciferase, luminescence, 24 h; GLP-1R form is constitutively active; 410,000 tested, 1.6% active; AID 624417; note: nearly all actives have a fitted effect of over 55% in size
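Luminescence readout: a drop in cAMP-driven luciferase signal flags inverse agonism at a constitutively active GLP-1R stably expressed in HEK293. Compound exposure lasted 24 hr at 37 deg C, 5% CO2.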
GLP1R ag: activates the human GLP-1 receptor | P43220 | HEK293 GLP-1R CRE-luciferase, luminescence, 4-6 h; cells express a hypersensitive GLP-1R form | Potency, µM (series often up to 45.6 µM), hits mostly activators | 380,000 tested, 0.007% active | AID 624172
PTHR1 agonist: activates the human parathyroid hormone receptor PTHR1 | 410,000 tested, 0.075% active | Q03431 | Potency, µM (titrated, usually from 115 µM), actives largely listed as activators | HEK293 GP2 PTHR1 cells, GloSensor cAMP luminescence, 1 h | AID 743266; note: nearly all actives have a fitted effect of over 55% in size
Target sequence (Q03431 whole entry, looked up): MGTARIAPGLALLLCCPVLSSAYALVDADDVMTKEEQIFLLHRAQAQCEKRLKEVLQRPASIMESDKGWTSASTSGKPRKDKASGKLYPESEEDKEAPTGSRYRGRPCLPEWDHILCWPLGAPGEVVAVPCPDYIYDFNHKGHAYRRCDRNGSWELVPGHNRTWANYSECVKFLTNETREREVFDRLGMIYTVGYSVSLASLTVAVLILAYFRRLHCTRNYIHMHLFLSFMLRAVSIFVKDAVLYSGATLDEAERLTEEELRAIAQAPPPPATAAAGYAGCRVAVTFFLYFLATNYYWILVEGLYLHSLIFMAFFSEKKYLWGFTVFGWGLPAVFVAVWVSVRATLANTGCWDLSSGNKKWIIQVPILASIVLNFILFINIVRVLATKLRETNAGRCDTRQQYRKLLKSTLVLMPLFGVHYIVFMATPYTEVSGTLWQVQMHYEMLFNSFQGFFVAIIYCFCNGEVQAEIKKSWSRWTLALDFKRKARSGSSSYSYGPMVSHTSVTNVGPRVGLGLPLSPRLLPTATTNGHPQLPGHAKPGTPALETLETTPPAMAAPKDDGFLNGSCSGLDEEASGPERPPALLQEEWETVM
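HEK-293-derived GP2 cells expressing PTHR1 and a GloSensor cAMP reporter, 3,000/well, plated overnight, given luciferin plus IBMX (each 0.5 mM as added) for 1 h at 37 °C, then compound for 1 h at 37 °C. Luminescence was read after 15 min at room temperature.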
HEK293 tox: cytotoxicity in counter-screen for GLP-1R inverse agonists. Potency, µM (highest dose often 38.3 µM), hits mostly inhibitors. HEK293 cAMP-luciferase reporter cells, luminescence, 24 h. 410,000 tested, 0.13% active;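 note: loss of luciferase light is scored as toxicity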
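Seeding density was 200 cells/uL; after overnight-length (12 h) culture, 23 nL compounds went on for 24 h at 37 °C. Readout used a luciferase detection reagent, luminescence taken after 12 min at room temperature.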
A number is an active result; n = inactive; u = inconclusive; x = no result shown. Unless noted, calls come from the whole dose curve; as a rule, active = well fitted curve in the direction sought with a large enough effect; inconclusive = small, poorly fitted or top-dose-only effect, or another doubt; inactive = no such curve, though single readings can be large; an effect the other way counts as inactive or inconclusive.

SMILES | TSHR antagonist | GLP1R inv ag | GLP1R ag | PTHR1 agonist | HEK293 tox
O=C(C1CN(C(=O)c2cc3cc(Cl)ccc3o2)c2ccccc2O1)N1CCCCC1 (centres undefined) | n | 11µM | n | n | n
CCCCC(c1nnnn1CC1CCCO1)N1CCN(c2nc3ccccc3s2)CC1 (centres undefined) | n | 10µM | n | n | n
Cc1ccccc1OCc1ccc(-c2nc(C#N)c(NCCCN(C)C)o2)o1 | x | n | x | n | n
Cc1cccc(NC(=O)C2CCN(c3nnc(C)c4c(C)n(-c5ccccc5)nc34)CC2)c1C | x | n | x | n | n
CC1CCN(S(=O)(=O)c2cc(C(=O)N3CCN(c4cccc(Cl)c4)CC3)n(C)c2)CC1 | x | u | n | n | n
O=C(c1cc(=O)c2ccccc2o1)N1CCCc2ccccc21 | n | n | n | n | n
CCC(C)(C)NC(=O)CSc1nc(Cc2ccccc2)nc2ccccc12 | n | 4.5µM | n | n | n
COc1cc(CNC2CCCC2)cc(Cl)c1OCc1ccc(F)cc1 | n | 4.5µM | n | n | u
CCCCNC(=O)CN1CCN(c2ncc(NC(=O)c3ccc(Cl)cc3)cc2C(=O)O)CC1 | x | n | x | n | n
NC(=S)N/N=C/c1cccc(/C=N/NC(N)=S)c1 | n | n | n | n | n
CCc1ccc(NC(=O)CN2C(=O)C(c3ccc(Cl)cc3)=NC23CCCCC3)cc1 | x | 11µM | x | n | n
c1ccc(-c2nc3ccccc3n2C(c2ccccc2)c2nc3ccccc3[nH]2)cc1 (centres undefined) | x | n | x | n | n
COc1ccc(Cl)cc1NC(=O)N1CCC(CN2CCCCCC2)CC1 | x | n | x | n | n
CCOc1ccc(C2=C(C=C(C#N)C#N)C(c3ccccc3)c3ccccc3O2)cc1 (centres undefined) | n | 6.3µM | n | n | n
Cc1ccc(S(=O)(=O)NC(C)C(c2cccs2)N2CCN(C)CC2)cc1 (centres undefined) | n | u | n | n | n
CC(C(=O)NCCCc1ccccc1)n1cccc1C(=O)c1ccccc1 (centres undefined) | n | 11µM | n | n | n
O=C(CN(Cc1ccccc1)S(=O)(=O)c1ccc(Br)cc1)NCc1ccco1 | n | 7.9µM | n | n | n
COc1cc([N+](=O)[O-])ccc1NC(=O)NCc1cccnc1 | -76 | n | n | n | n
Cc1cc(N2CCN(Cc3nc(-c4ccc(F)cc4)oc3C)CC2)cc(C)n1 | n | 4.5µM | n | n | n
COc1ccc(OC(C)C(=O)NCCC2=CCCCC2)cc1 (centres undefined) | n | 11µM | n | n | n
CC(C)CNC(=O)COC(=O)c1c2c(nc3ccccc13)/C(=C\c1cccs1)CC2 | x | 4.5µM | n | n | n
Cc1nc(N2CCN(C(=O)c3ccco3)CC2)c(C#N)c2c1CCCC2 | n | n | n | n | n
O=C(O)CCn1cc(/C=C\C(=O)c2ccc(Cl)cc2)c(-c2cccc(Br)c2)n1 | n | 13µM | n | n | n
Cc1cc(C)c(OCCOCCn2c(-c3ccc(Cl)cc3)nc3ccccc3c2=O)c(C)c1 | x | n | x | n | u
O=C(c1ccc(CS(=O)Cc2ccc(Cl)cc2)o1)N1CCN(c2ccccc2F)CC1 (centres undefined) | n | u | n | n | n
SMILES | TSHR antagonist | GLP1R inv ag | GLP1R ag | PTHR1 agonist | HEK293 tox
Cc1ccc(-c2cc(C(F)F)n3ncc(C(=O)N4CCN(c5ccccn5)CC4)c3n2)cc1 | n | 6.31µM | n | n | n
CC1=C[C@@H](O)CC(C)(C)[C@@H]1/C=C/C(C)=C/C=C/C(C)=C/C=C/C=C(C)/C=C/C=C(C)/C=C/C1=C(C)C[C@H](O)CC1(C)C | x | x | n | x | x
CCOC(=O)C1=C(CN2CCN(c3ccccc3OC)CC2)NC(=O)NC1c1ccccc1 (centres undefined) | x | n | n | n | n
COc1ccccc1OCCCCN1CCN(C(c2ccccc2)c2ccccc2)CC1 | n | 4.5µM | n | n | u
O=C(NC(=S)N1CCN(c2c(Cl)cccc2[N+](=O)[O-])CC1)c1cccs1 | n | n | n | n | 7.08µM
CC(C)c1ccc(N(CC(=O)O)S(=O)(=O)c2ccc3[nH]c(=O)c(=O)[nH]c3c2)cc1 | x | n | x | u | n
Cc1cccc(NC(=S)NC(=O)c2cc(-c3ccccc3)nc3ccccc23)c1 | n | u | n | n | n
CCOc1ccc(-c2nc(CSCC(=O)NC3CCN(Cc4ccccc4)CC3)c(C)o2)cc1 | x | 8.91µM | n | n | n
Cc1ccc(S(=O)(=O)N(Cc2ccccc2)Cc2ccco2)cc1 | n | 11µM | n | n | n
COc1ccc(-n2c(=O)c3sc4ccccc4c3n(CC(=O)N3CCCC3)c2=O)cc1 | x | n | n | n | n
Cc1c(C(=O)N2CCCCC2)oc2ccc(S(=O)(=O)N3CC(C)CC(C)C3)cc12 (centres undefined) | n | 8.91µM | n | n | n
CC(C)c1ccc(NC(=O)N2CCN(c3ccc(Cl)c(Cl)c3)CC2)cc1 | x | 7.9µM | x | n | n
O=[N+]([O-])c1cc(Br)c(O)c(/C=N/Nc2nnnn2-c2cccc3ccccc23)c1 | -75 | n | n | n | n
CCc1ccccc1N1CSC2=C(C#N)C(c3cc(OC)c(OC)cc3OC)CC(=O)N2C1 (centres undefined) | n | n | n | 1.6µM | n
Cc1ccc(Cl)cc1N1CCN(C(=O)c2ccc(CS(=O)Cc3ccc(Cl)cc3)o2)CC1 (centres undefined) | n | 8.9µM | n | n | n
Clc1cccc(-n2ncc3c(NC4CCCCCC4)ncnc32)c1 | x | 10µM | x | n | n
CCc1cc2c(cc3c(=O)n(CC(=O)NC4CCC(C)CC4)ncn32)s1 (centres undefined) | x | n | x | n | n
CC(=O)OCC(=O)[C@@]1(O)[C@H](C)C[C@H]2C3C[C@H](F)C4=CC(=O)C=CC4(C)C3[C@@H](O)CC21C (some centres undefined) | x | x | n | x | x
CCC(NC(=O)CNC(=O)c1ccc2c(c1)OCO2)c1ccc(Br)cc1 (centres undefined) | n | 13µM | n | n | n
OC(C#Cc1ccccc1)(c1ccccc1)c1ccccc1 | x | 4.5µM | n | n | u
CCN(CC)C(=O)CSc1nc2ccccc2c(=O)n1CC1CCCCC1 | n | 5.6µM | n | n | n
CCOC(=O)CCC(=O)OC1C(OC2C(C)C(OC3CC(C)(OC)C(O)C(C)O3)C(C)C(=O)OC(CC)C(C)(O)C(O)C(C)C(=O)C(C)CC2(C)O)OC(C)CC1N(C)C (centres undefined) | x | x | n | x | x
Cc1cccc(NC(=O)CSc2nnc3[nH]c(=O)cc(-c4ccccc4)n23)c1C | x | n | x | n | n
COc1ccccc1C(=O)Nc1ccc2c(c1)nc(CCNC(=O)c1ccccc1)n2C | n | u | n | n | 10µM
COC(=O)C1=CN(c2ccc(OC)cc2)C=C(C(=O)OC)C1c1cccc(F)c1 | n | u | n | n | n
C=C(C)CNC(=S)N/N=C1\CCCCc2ccccc21 | n | u | n | n | 4µM
O=C(CCCn1c(=O)c2cccn2c2ccccc21)NCc1ccccc1Br | x | n | x | n | n
O=C(Cn1nc(-c2ccccc2)nc(Cc2ccccc2)c1=O)Nc1ccccc1 | x | n | x | n | n
COc1ccc(-c2nc3ccccc3n2Cc2ccc(Cl)cc2)cc1 | x | 10µM | x | n | n
CCC(=O)Oc1ccc(C2Nc3ccccc3-c3nnc(SC)nc3O2)cc1 (centres undefined) | x | n | x | n | n

High-throughput results deposited in PubChem BioAssay by National Center for Advancing Translational Sciences (NCATS).
